The record followed here is the supplement of paper PMC10849652.

Of roughly 7,900 targets only a part is listed; those with a hit were picked by preference. About 0.6% of all pairs of compound and target were hits. Values without a mark were called inactive.

Sequence of UniProt O75822 (O75822 whole entry, looked up): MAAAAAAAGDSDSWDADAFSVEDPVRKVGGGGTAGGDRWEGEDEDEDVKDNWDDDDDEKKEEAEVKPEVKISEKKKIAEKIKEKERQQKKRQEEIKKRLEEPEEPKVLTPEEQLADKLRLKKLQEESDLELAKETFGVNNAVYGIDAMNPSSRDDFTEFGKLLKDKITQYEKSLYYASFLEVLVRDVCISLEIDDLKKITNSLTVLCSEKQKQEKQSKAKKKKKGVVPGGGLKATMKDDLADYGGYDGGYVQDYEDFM
Sequence of UniProt Q03468 (Q03468 whole entry, looked up): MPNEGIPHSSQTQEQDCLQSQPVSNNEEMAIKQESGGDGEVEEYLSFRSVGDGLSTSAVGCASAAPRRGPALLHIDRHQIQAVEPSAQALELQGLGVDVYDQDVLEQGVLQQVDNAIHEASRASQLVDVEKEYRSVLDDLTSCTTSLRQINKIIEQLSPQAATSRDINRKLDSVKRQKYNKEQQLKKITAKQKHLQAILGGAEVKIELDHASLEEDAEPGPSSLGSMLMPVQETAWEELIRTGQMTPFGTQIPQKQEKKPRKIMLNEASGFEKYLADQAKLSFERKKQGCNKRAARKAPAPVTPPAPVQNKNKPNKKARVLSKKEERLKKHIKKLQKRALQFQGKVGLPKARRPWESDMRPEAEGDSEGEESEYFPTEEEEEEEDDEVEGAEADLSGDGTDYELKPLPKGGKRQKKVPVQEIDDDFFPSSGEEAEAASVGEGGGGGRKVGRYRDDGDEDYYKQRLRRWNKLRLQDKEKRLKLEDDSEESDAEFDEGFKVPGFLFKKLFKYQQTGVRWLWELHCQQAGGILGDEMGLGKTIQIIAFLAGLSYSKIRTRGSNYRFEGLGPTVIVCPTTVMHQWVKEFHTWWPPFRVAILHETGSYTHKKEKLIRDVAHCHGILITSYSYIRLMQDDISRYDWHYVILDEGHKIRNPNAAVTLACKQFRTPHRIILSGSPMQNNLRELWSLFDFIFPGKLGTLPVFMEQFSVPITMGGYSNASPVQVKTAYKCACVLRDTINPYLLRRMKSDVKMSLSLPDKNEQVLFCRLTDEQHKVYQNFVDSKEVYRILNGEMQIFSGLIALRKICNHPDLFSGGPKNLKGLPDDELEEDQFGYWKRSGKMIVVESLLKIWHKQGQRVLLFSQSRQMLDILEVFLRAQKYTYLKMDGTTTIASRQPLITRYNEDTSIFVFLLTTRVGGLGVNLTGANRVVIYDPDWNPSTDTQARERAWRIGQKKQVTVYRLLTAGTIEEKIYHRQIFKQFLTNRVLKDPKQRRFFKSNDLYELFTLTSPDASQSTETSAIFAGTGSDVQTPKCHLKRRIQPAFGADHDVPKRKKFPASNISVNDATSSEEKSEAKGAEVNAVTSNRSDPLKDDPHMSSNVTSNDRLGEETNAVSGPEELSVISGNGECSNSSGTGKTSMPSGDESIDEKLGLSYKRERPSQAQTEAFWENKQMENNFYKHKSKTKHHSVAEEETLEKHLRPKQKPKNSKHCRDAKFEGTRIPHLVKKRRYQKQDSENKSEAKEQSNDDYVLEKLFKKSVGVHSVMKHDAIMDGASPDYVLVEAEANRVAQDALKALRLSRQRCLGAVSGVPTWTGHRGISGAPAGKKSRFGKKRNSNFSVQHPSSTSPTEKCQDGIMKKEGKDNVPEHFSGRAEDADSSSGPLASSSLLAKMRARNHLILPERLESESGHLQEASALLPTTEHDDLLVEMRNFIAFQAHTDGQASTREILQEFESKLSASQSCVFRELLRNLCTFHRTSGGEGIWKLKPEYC
Sequence of UniProt Q01780 (Q01780 whole entry, looked up): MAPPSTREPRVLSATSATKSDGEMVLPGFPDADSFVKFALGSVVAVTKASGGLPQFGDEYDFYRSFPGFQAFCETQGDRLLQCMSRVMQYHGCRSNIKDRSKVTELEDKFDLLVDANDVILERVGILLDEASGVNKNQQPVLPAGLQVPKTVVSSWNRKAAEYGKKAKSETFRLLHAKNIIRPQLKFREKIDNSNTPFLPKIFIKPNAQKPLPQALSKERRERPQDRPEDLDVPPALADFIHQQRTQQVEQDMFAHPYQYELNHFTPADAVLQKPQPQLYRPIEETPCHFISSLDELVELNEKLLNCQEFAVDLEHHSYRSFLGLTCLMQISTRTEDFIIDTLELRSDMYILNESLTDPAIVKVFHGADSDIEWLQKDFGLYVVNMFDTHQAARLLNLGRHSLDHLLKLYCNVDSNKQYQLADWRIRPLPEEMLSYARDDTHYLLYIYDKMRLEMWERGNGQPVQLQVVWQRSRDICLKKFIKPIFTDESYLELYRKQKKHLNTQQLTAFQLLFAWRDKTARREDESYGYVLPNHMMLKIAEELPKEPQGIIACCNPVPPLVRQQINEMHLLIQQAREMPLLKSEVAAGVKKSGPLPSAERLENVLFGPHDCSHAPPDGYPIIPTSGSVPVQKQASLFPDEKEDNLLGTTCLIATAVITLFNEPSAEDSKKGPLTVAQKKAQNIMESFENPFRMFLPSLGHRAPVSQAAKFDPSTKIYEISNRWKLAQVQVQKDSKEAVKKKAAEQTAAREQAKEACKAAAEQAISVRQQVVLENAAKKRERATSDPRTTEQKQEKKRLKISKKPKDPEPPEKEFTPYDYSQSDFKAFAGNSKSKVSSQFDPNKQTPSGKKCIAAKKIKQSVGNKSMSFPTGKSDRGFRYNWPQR
Sequence of UniProt Q96GG9 (Q96GG9 whole entry, looked up): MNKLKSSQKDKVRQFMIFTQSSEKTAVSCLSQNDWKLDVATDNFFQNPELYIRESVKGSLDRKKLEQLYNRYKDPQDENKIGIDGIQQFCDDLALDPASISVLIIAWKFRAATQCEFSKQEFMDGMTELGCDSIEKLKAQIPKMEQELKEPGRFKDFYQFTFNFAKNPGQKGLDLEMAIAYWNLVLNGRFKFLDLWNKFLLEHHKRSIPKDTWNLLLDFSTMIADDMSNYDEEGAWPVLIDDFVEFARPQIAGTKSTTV
Sequence of UniProt O15121 (O15121 whole entry, looked up): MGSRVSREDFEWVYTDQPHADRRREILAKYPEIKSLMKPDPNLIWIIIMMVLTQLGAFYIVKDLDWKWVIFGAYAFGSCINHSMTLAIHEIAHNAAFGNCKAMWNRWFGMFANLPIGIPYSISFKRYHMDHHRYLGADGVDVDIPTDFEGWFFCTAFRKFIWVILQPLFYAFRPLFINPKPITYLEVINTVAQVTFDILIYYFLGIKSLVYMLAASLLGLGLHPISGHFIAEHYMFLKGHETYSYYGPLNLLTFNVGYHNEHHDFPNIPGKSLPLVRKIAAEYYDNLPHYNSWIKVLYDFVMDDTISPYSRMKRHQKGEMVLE
Sequence of UniProt Q9NZJ5 (Q9NZJ5 whole entry, looked up): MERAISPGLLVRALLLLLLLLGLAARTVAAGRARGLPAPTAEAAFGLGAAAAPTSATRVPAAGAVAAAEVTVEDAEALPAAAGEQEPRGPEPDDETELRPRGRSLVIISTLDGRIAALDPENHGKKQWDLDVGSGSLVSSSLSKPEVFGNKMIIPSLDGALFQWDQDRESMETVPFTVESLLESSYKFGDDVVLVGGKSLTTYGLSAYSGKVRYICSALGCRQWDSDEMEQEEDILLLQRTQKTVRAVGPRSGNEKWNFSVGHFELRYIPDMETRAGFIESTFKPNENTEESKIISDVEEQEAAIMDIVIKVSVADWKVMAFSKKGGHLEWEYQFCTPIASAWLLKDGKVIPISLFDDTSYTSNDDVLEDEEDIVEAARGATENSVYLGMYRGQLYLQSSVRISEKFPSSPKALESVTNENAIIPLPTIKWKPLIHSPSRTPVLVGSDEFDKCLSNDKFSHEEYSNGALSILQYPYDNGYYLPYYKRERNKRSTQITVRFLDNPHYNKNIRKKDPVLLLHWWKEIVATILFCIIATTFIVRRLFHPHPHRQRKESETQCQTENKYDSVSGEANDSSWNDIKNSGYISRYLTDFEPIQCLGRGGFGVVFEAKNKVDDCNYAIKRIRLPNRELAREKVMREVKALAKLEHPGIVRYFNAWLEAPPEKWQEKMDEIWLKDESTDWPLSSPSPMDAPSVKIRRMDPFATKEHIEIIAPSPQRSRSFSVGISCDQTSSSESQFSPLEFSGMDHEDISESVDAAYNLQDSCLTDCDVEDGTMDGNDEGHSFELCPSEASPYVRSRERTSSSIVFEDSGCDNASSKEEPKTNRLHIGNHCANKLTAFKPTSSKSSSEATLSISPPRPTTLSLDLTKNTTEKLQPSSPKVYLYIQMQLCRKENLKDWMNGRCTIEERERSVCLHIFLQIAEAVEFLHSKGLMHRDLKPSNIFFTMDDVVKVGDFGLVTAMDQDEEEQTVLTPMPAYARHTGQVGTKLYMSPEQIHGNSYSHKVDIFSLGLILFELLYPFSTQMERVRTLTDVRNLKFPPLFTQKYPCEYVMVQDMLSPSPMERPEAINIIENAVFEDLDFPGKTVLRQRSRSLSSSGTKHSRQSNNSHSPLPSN
Sequence of UniProt P68104 (P68104 whole entry, looked up): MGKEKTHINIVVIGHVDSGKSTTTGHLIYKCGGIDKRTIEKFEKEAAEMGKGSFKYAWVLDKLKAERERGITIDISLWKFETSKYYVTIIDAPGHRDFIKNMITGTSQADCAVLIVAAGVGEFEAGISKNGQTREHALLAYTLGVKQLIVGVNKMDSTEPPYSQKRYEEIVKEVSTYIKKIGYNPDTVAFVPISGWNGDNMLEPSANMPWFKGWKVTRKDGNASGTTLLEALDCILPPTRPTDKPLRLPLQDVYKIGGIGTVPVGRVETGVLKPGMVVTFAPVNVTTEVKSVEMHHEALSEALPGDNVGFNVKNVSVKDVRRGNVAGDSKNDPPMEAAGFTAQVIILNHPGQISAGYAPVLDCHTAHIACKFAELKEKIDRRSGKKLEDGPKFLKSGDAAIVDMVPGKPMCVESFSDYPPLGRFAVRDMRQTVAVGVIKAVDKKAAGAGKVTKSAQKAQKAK
Sequence of UniProt Q8N8J7 (Q8N8J7 whole entry, looked up): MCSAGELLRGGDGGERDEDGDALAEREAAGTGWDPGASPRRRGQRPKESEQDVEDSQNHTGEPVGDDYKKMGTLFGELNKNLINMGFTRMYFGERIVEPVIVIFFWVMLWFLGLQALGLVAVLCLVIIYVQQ

Compound in one assay: C1CCN(C1)C(=O)NC2=CC=CC(=C2)NC3=NC=C(C(=N3)NCCC4=CN=CN4)Br
Put plainly: log2 fold change, soluble protein after heating vs DMSO (PISA); higher = thermal stabilisation; K562 cells, 10 uM, 30 min; active = over 0.2 and 3.5 SD of the protein, either way, in both replicates (recomputed). The gist of the method:
(§1)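 K562 cells at 2×10^6 cells/mL were given 10 μM compound for 30 min. Aliquots then went through 3 min of heating across 48°C-58°C, were pooled, and were extracted in PBS with 0.5% NP-40 at 4°C, and the supernatant after 21,000xg for 90 min was quantified by TMTpro 16plex LC-MS/MS with channel sums equalised. Thermal stability relative to control samples, from duplicates, is given as log2 fold change.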
For the target EIF2AK3 (UniProt Q9NZJ5), the log2 fold change is 0.148.
For the target DCUN1D1 (UniProt Q96GG9), the log2 fold change was -0.017.
On the same count and under the same terms, then EIF3J isoform 2 (UniProt O75822), with 0.143.
Same read-out and setting: then DCAF10 (UniProt Q5QP82), with 0.029.
Same read-out and setting: in the case of DENND10 (UniProt Q8TCE6) it was 0.063; in that of EIF2AK1 (UniProt Q9BQI3), -0.007.
Turning to FAM3A (UniProt P98173), the log2 fold change was -0.044.
The same measure, in the same setting: in the case of ELOVL5 isoform 2 (UniProt Q9NYP7) it was 0.031.
The same measure, in the same setting: then DEGS1 (UniProt O15121), with -0.245.
Same read-out and setting: in the case of DHCR7 (UniProt Q9UBM7) it was -0.037.
For EIF4G3 isoform 3 (UniProt O43432), the log2 fold change is -0.049.
As for EIF3J (UniProt O75822), the log2 fold change is 0.009.
On the same count and under the same terms, then E2F4 (UniProt Q16254), with -0.071.
Regarding DOHH (UniProt Q9BU89), the log2 fold change was -0.051.
For ERLIN2 (UniProt O94905), the log2 fold change is -0.002.
On the same count and under the same terms, then DPYSL2 (UniProt Q16555), with -0.044; and EEF1A1 (UniProt P68104), with -0.055; and EHBP1L1 (UniProt Q8N3D4), with -0.1.
EXOC8 (UniProt Q8IYI6): the log2 fold change is -0.053.
On the same count and under the same terms, then DYNC1I2 isoform 2 (UniProt Q13409), with -0.062; and DTWD1 (UniProt Q8N5C7), with 0.016; and DOLPP1 (UniProt Q86YN1), with -0.088.
On the same count and under the same terms, then ERCC6 (UniProt Q03468), with -0.065.
Turning to CUX1 isoform 3 (UniProt P39880), the log2 fold change was -0.003.
In the case of ELOVL7 (UniProt A1L3X0), the log2 fold change was 0.078.
Same read-out and setting: then DUS3L (UniProt Q96G46), with -0.043; and EIF2S3 (UniProt P41091), with -0.023.
As for EGR1 (UniProt P18146), the log2 fold change is 0.118.
In the case of DDX27 (UniProt Q96GQ7), the log2 fold change is -0.064.
Still for that read-out and setting: then EED, A0A5F9ZI63, with 0.032; and ELF1 (UniProt P32519), with 0.013.
Still for that read-out and setting: then EZH2 isoform 2 (UniProt Q15910), with -0.106; and DNM2 (UniProt P50570), with 0.015.
Regarding EXOSC10 (UniProt Q01780), the log2 fold change is 0.052.
Same read-out and setting: then FAM117B (UniProt Q6P1L5), with 0.165; and DBN1 isoform 3 (UniProt Q16643), with 0.089.
On the same count and under the same terms, then EIF4A1 (UniProt P60842), with -0.039.
The same measure, in the same setting: then FAM241A (UniProt Q8N8J7), with 0.016.

Compound in the next assay: C1CN(CCC1(CC2=CC=C(C=C2)Cl)N)C3=NC=NC4=C3C=CN4
Described as above. The gist of the method:
as §1
Take EIF2AK3 (UniProt Q9NZJ5): the log2 fold change was 0.075.
Still for that read-out and setting: in the case of DCUN1D1 (UniProt Q96GG9) it was 0.024; in that of EIF3J isoform 2 (UniProt O75822), 0; in that of DCAF10 (UniProt Q5QP82), 0.006.
For DENND10 (UniProt Q8TCE6), the log2 fold change was 0.083.
Consider EIF2AK1 (UniProt Q9BQI3), for which the log2 fold change is 0.012.
For the target FAM3A (UniProt P98173), the log2 fold change was 0.059.
ELOVL5 isoform 2 (UniProt Q9NYP7): the log2 fold change is 0.008.
Still for that read-out and setting: then DEGS1 (UniProt O15121), with 0.32.
Still for that read-out and setting: in the case of DHCR7 (UniProt Q9UBM7) it was 0.623 (active).
The same measure, in the same setting: in the case of EIF4G3 isoform 3 (UniProt O43432) it was -0.125; in that of EIF3J (UniProt O75822), -0.01; in that of E2F4 (UniProt Q16254), -0.022.
Turning to DOHH (UniProt Q9BU89), the log2 fold change is 0.026.
Same read-out and setting: in the case of ERLIN2 (UniProt O94905) it was -0.097; in that of DPYSL2 (UniProt Q16555), 0.14.
The same measure, in the same setting: then EEF1A1 (UniProt P68104), with 0.122.
Still for that read-out and setting: then EHBP1L1 (UniProt Q8N3D4), with -0.116; and EXOC8 (UniProt Q8IYI6), with -0.054; and DYNC1I2 isoform 2 (UniProt Q13409), with 0.029.
DTWD1 (UniProt Q8N5C7): the log2 fold change is 0.044.
In the case of DOLPP1 (UniProt Q86YN1), the log2 fold change is 0.001.
Same read-out and setting: then ERCC6 (UniProt Q03468), with 0.106.
Still for that read-out and setting: then CUX1 isoform 3 (UniProt P39880), with 0.092; and ELOVL7 (UniProt A1L3X0), with 0.065; and DUS3L (UniProt Q96G46), with 0.078.
On the same count and under the same terms, then EIF2S3 (UniProt P41091), with -0.06; and EGR1 (UniProt P18146), with -0.121.
On to DDX27 (UniProt Q96GQ7), for which the log2 fold change was -0.259.
On the same count and under the same terms, in the case of EED, A0A5F9ZI63 it was 0.012; in that of ELF1 (UniProt P32519), -0.092.
Same read-out and setting: then EZH2 isoform 2 (UniProt Q15910), with -0.062; and DNM2 (UniProt P50570), with -0.003; and EXOSC10 (UniProt Q01780), with 0.067.
Still for that read-out and setting: then FAM117B (UniProt Q6P1L5), with 0.09.
DBN1 isoform 3 (UniProt Q16643): the log2 fold change is 0.041.
Same read-out and setting: then EIF4A1 (UniProt P60842), with 0.054; and FAM241A (UniProt Q8N8J7), with 0.045.
